Screening results deposited in PubChem BioAssay by National Center for Advancing Translational Sciences (NCATS).
Sampled rows, rich in hits. Any-hit rate of the full collection: about 12%.
JMJD2A Tudor: JMJD2A Tudor domain (human) inhibition; Potency, µM (doses to about 114 µM), for inactives: top-dose activity change, negative = inhibition, usual class: inhibitors; 390,000 tested, 4.4% active; AlphaScreen JMJD2A-Tudor / H3K4me3 peptide binding; O75164; further: on the % scale 0 is the no-effect control and ±100 the full control effect; nearly all actives have a fitted effect of over 50% in size
BAZ2B block: inhibitors of human BAZ2B bromodomain; AID 504333; AlphaScreen BAZ2B-H3K14Ac peptide displacement; Q9UIF8; Potency, µM (doses to about 114 µM), inactives show at the highest dose activity change, negative = inhibition, usual class: inhibitors; 360,000 tested, 4.4% active; further: on the % scale 0 is the no-effect control and ±100 the full control effect; nearly all actives have a fitted effect of over 60% in size
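Complex of BAZ2B and biotin-H3K14Ac (50 nM apiece) forms over 30 min at RT, then faces library compounds up to 110 uM for another 30 min; AlphaScreen beads added, 20 min dark incubation, luminescence read.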
Sfp PPTase inh: inhibitors of Bacillus subtilis Sfp phosphopantetheinyl transferase | Q9F4F7 | Biochemical Sfp PPTase activity, qHTS | Potency, µM, for inactives: largest response in the series, negative = inhibition, most hits filed as inhibitors | 310,000 tested, 3.5% active;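 further: the enzyme is Sfp with the accession as filed and its product quenches rhodamine fluorescence; 0% = enzyme reaction without inhibitor and -100% = no enzyme wells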
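After 15 min at room temperature with compound, 15 nM Sfp received 5 uM rhodamine-CoA plus 12.5 uM BHQ-2-ybbR (50 mM Hepes pH 7.6, 10 mM MgCl2). Rate came from the fluorescence difference over 30 min, ex 525/em 598 nm.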
HP1b binding inh: inhibitors of HP1-beta chromodomain binding to methylated histone tails; P83916; AlphaScreen HP1-beta / biotin-H3K9me3 peptide binding; Potency, µM (titrated, usually from 114 µM), for the others: at the highest dose activity change, negative = inhibition, most hits filed as inhibitors; 390,000 tested, 0.56% active; AID 540317; further: nearly all actives have a fitted effect of over 70% in size
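Compound inhibition of the preformed complex between 50 nM HP1-beta and 50 nM biotinylated H3K9me3 peptide was read by AlphaScreen. Buffer was PBS pH 7.4 with 0.01% Tween-20. Incubations ran 30 min at room temperature, with 10 ug/mL donor/acceptor beads.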
L3MBTL1 inh: inhibitors of human L3MBTL1. AlphaScreen L3MBTL1–H3K9me1 peptide binding. Potency, µM (doses to about 57.1 µM), without a hit: top-dose activity, negative = inhibition, usual class: inhibitors. 230,000 tested, 0.66% active. AID 485360; further: on the % scale 0 is the no-effect control and ±100 the full control effect; nearly all actives have a fitted effect of over 60% in size
Target sequence (Q9Y468 whole entry, looked up): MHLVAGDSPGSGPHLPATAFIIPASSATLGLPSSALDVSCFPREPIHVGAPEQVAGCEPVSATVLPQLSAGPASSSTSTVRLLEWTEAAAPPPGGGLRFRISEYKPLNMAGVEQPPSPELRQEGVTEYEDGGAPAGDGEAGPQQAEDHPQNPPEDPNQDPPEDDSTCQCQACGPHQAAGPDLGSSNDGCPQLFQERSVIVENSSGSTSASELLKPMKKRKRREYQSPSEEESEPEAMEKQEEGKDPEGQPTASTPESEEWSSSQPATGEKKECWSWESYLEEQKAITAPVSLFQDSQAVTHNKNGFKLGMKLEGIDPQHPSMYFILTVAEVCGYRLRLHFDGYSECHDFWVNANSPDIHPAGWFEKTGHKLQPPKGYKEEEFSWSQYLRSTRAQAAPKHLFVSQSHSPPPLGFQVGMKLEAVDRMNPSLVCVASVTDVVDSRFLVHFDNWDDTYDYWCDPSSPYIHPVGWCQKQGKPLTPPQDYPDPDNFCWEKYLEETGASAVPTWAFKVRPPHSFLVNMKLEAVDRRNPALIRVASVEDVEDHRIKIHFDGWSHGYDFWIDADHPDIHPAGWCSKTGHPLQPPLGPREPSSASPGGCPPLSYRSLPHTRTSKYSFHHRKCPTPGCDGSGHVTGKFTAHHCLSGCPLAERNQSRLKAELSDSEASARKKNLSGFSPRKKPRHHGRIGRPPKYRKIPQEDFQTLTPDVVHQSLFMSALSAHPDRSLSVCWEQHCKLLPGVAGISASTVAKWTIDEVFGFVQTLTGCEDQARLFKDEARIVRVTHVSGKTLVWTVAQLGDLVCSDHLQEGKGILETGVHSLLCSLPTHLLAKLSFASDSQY
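L3MBTL1 50 nM + b-AHA-H3(1-15)K9me1 75 nM, 30 min RT; compound added, 30 min RT; streptavidin donor/Ni-chelate acceptor beads 10 ug/mL each final, 30 min RT dark; AlphaScreen read.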
G9a inh: G9a (human) methyltransferase inhibition | G9a H3K9 monomethylation, AlphaScreen, 2 h | Potency, µM (titrated, usually from 102 µM), inactives show at the highest dose activity, negative = inhibition, usual class: inhibitors | 350,000 tested, 8.8% active | AID 504332; further: on the % scale 0 is the no-effect control and ±100 the full control effect; nearly all actives have a fitted effect of over 75% in size
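Using a bead-based AlphaScreen, monomethylated H3K9 product from 2 h room-temperature reactions (G9a 20 nM, peptide 500 nM, SAM 20 uM) was detected with 0.5 ug/mL rabbit anti-H3K9me1 antibody.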
Numbers without * were called inactive; [ ] = remark or other dose. The call rests on the fitted dose curve; in most records, active means well fitted curve in the direction sought with a large enough effect; inconclusive means small, poorly fitted or top-dose-only effect, or another doubt; inactive means no such curve, though single readings can be large; an effect the other way counts as inactive or inconclusive. Potency means the concentration at half of the fitted maximal effect.

For Cc1ccc(C(=O)N2CCCC(Nc3ccc(C(C)C)cc3)C2)cn1 (centres undefined) the results were JMJD2A Tudor -17.1%, BAZ2B block -19.0%, Sfp PPTase inh 5.9%, HP1b binding inh 47.1% and G9a inh 39.8µM*.
Screening Cc1ccccc1Nc1nc(-c2sc(NC(=O)c3cccc(Cl)c3)nc2C)cs1 returned BAZ2B block 89.1µM*, Sfp PPTase inh -7.3%, L3MBTL1 inh -11.0% and G9a inh 22.4µM*.
`C=CCC(C)(O)c1cccc(C(F)(F)F)c1` (centres undefined) gave Sfp PPTase inh -7.9%.
For COc1cc(NC(=S)NCCCO)c(OC)cc1Cl the results were JMJD2A Tudor -0.7%, BAZ2B block -9.6%, Sfp PPTase inh inconclusive, HP1b binding inh 27.3%, L3MBTL1 inh 3.4% and G9a inh 28.2µM*.
For Cc1cccc(CN(C(=S)Nc2c(C)cccc2C)c2cccnc2)c1 the results were JMJD2A Tudor -15.8%, BAZ2B block 79.4µM*, Sfp PPTase inh 0.7%, HP1b binding inh 23.3%, L3MBTL1 inh 9.6% and G9a inh inconclusive.
`Cc1cc(C)c2ccc(Cl)cc2n1` gave JMJD2A Tudor 0.0%, BAZ2B block 4.3%, Sfp PPTase inh 15.5%, HP1b binding inh 38.6%, L3MBTL1 inh 4.3% and G9a inh 18.1%[59 µM].
`COc1cccc(-n2nnc(-c3nc(-c4ccccc4F)no3)c2C)c1` gave JMJD2A Tudor -11.7%, BAZ2B block 13.7%, HP1b binding inh 6.2% and G9a inh -0.3%[59 µM].
C/C(=N\Nc1ncc(Cl)cc1Cl)c1ccc2c(c1)OCO2 was read as JMJD2A Tudor -8.2%, BAZ2B block -24.3%, Sfp PPTase inh 79.4µM*, HP1b binding inh 31.1%, L3MBTL1 inh -12.6% and G9a inh 0.4%.
`Fc1ccccc1Cn1nnc2c(-n3ccnc3)ncnc21` gave JMJD2A Tudor 56.2µM*, BAZ2B block 2.1%, Sfp PPTase inh -3.6%, HP1b binding inh -11.3%, L3MBTL1 inh 8.0% and G9a inh -29.9%.
CCSc1nnc(NC(=O)CSc2nccn2-c2cccc(C)c2C)s1 was read as JMJD2A Tudor 25.1µM*, BAZ2B block inconclusive, Sfp PPTase inh -8.9%, HP1b binding inh inconclusive, L3MBTL1 inh -18.6% and G9a inh inconclusive.
`CC(=O)Nc1ccc(S(=O)(=O)NCCSCc2ccco2)cc1` gave JMJD2A Tudor -27.0%, BAZ2B block -14.8%, Sfp PPTase inh 31.6µM*, HP1b binding inh 5.6%, L3MBTL1 inh -9.0% and G9a inh inconclusive.
CCc1cnc2c(c1SCC(=O)NCc1ccc(F)cc1)c(=O)n(C)c(=O)n2C was read as JMJD2A Tudor -9.7%, BAZ2B block 1.3%, HP1b binding inh 18.3% and G9a inh 1.1%[59 µM].
For COc1cccc(-c2nnc(SCC(=O)Nc3cc(C)on3)n2C)c1 the results were JMJD2A Tudor -4.2%, BAZ2B block -1.6%, Sfp PPTase inh 19.2%, HP1b binding inh 16.6% and G9a inh 50.1µM*.
For CCCC(C(=O)NCc1cccc(Cl)c1)N1Cc2ccccc2C1=O (centres undefined) the results were JMJD2A Tudor -11.6%, BAZ2B block 7.9%, HP1b binding inh -6.4% and G9a inh 5.3%[59 µM].
Screening CC(=O)OCC(=O)N1N=C(c2ccc3ccccc3c2)CC1c1ccccc1 (centres undefined) returned JMJD2A Tudor -17.5%, BAZ2B block -18.9%, Sfp PPTase inh 25.1µM*, HP1b binding inh 26.3%, L3MBTL1 inh 1.2% and G9a inh -8.8%.
For CCN(CC)c1nc2ccccc2[nH]c1=O the results were JMJD2A Tudor -3.5%, BAZ2B block 2.1%, Sfp PPTase inh 8.0%, HP1b binding inh 38.5%, L3MBTL1 inh -1.5% and G9a inh 31.6µM*.
For COc1cc2c(cc1OC)C(C(=O)c1ccc(OC)c(OC)c1O)=NCC2 the results were Sfp PPTase inh -1.7%.
`Cc1ccccc1CN(C)CC(=O)Nc1cccc(S(=O)(=O)N(C)c2ccccc2)c1` gave JMJD2A Tudor 79.4µM*, BAZ2B block -4.2%, Sfp PPTase inh 11.9%, HP1b binding inh 5.4%, L3MBTL1 inh -3.1% and G9a inh 1.3%.
Screening Cc1cccc(N2C(=O)c3cccc4c(N5CCCCC5)c([N+](=O)[O-])cc(c34)C2=O)c1C returned JMJD2A Tudor inconclusive, BAZ2B block inconclusive, Sfp PPTase inh 2.4%, HP1b binding inh inconclusive, L3MBTL1 inh -16.3% and G9a inh -11.1%[59 µM].
`CC(C)C(NCc1c(Cl)cccc1Cl)C(=O)O` (centres undefined) gave JMJD2A Tudor -17.9%, BAZ2B block -0.7%, Sfp PPTase inh 15.4%, HP1b binding inh 15.9%, L3MBTL1 inh 0.0% and G9a inh 79.4µM*.
CN1c2ccccc2-c2nc(SCC(=O)Nc3ccccc3)ncc2S1(=O)=O was read as JMJD2A Tudor 5.8%, BAZ2B block -20.1%, HP1b binding inh -4.2% and G9a inh -7.1%[59 µM].
O=C(NNC(=S)Nc1ccc(Br)cc1)c1ccccc1Br was read as JMJD2A Tudor -22.2%, BAZ2B block -20.7%, Sfp PPTase inh -11.1%, HP1b binding inh -14.4% and G9a inh 7.94µM*.
O=C(Nc1nnc(SCCC2OCCO2)s1)C1CC(=O)N(c2ccc(F)cc2)C1 (centres undefined) was read as JMJD2A Tudor -21.4%, BAZ2B block inconclusive, Sfp PPTase inh -29.9%, HP1b binding inh 26.7% and G9a inh 39.8µM*.
Screening CC(C)c1cccc(OCCCCN(C)C)c1 returned JMJD2A Tudor inconclusive, BAZ2B block inconclusive, Sfp PPTase inh 79.4µM*, HP1b binding inh inconclusive and G9a inh 3.98µM*.
`CCCN1CCN(CCCNC(=S)Nc2ccc3nc(N4CCN(CC)CC4)cc(C)c3c2)CC1` gave JMJD2A Tudor -0.7%, BAZ2B block -8.2%, Sfp PPTase inh 14.5%, HP1b binding inh 4.0% and G9a inh 35.5µM*.
C(=N\C(/N=C/c1ccco1)c1ccco1)/c1ccco1 was read as JMJD2A Tudor inconclusive, BAZ2B block inconclusive, Sfp PPTase inh inconclusive, HP1b binding inh 2.6%, L3MBTL1 inh -12.2% and G9a inh 5.2%[59 µM].
